The panel holds about 83,000 compounds, 20% with a hit somewhere; the sample as a whole holds those more often.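 Note: values are percent growth. 100 is the growth of untreated cells, values between 100 and 0 indicate rising inhibition; between -100 and 0 indicates cell death.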 Values without a mark were called inactive. Calls of active or inactive are those of the source. Rule for the calls: active = growth percent below 10; inactive = the rest.
Columns and labels:
Assay in all cases: NCI-60 one-dose screen, 48 h (100 = growth as untreated, 0 = no growth, -100 = all killed)
HCT-15 colon = conditions: 10 µM unless noted
HT29 colon = conditions: 10 µM unless noted
SNB-19 CNS = conditions: 10 µM unless noted
U251 CNS = conditions: 10 µM unless noted
SK-MEL-5 melanoma = conditions: 10 µM unless noted
UACC-62 melanoma = conditions: 10 µM unless noted
LOX IMVI melanoma = conditions: 10 µM unless noted
SK-MEL-28 melanoma = conditions: 10 µM unless noted
SK-MEL-2 melanoma = conditions: 10 µM unless noted
EKVX NSCLC = conditions: 10 µM unless noted
SN12C renal = conditions: 10 µM unless noted
TK-10 renal = conditions: 10 µM unless noted
ACHN renal = conditions: 10 µM unless noted
CAKI-1 renal = conditions: 10 µM
A498 renal = conditions: 10 µM unless noted
CCRF-CEM leukemia = conditions: 10 µM unless noted
MOLT-4 leukemia = conditions: 10 µM unless noted
PC-3 prostate = conditions: 10 µM unless noted
UO-31 renal = conditions: 10 µM unless noted
SNB-75 CNS = conditions: 10 µM unless noted

| SMILES | growth (HCT-15 colon) | growth (HT29 colon) | growth (SNB-19 CNS) | growth (U251 CNS) | growth (SK-MEL-5 melanoma) | growth (UACC-62 melanoma) | growth (LOX IMVI melanoma) | growth (SK-MEL-28 melanoma) | growth (SK-MEL-2 melanoma) | growth (EKVX NSCLC) | growth (SN12C renal) | growth (TK-10 renal) | growth (ACHN renal) | growth (CAKI-1 renal) | growth (A498 renal) | growth (CCRF-CEM leukemia) | growth (MOLT-4 leukemia) | growth (PC-3 prostate) | growth (UO-31 renal) | growth (SNB-75 CNS) |
| --- | --- | --- | --- | --- | --- | --- | --- | --- | --- | --- | --- | --- | --- | --- | --- | --- | --- | --- | --- | --- |
| O=C(/C=C/c1cn(-c2ccccc2)nc1-c1ccc(Cl)cc1)c1cc2ccccc2oc1=O | 58.9% | 62.1% | 54.3% | 35.1% | 72% | 52.7% | 37.3% | 93% | 88% | 79.8% | 31% | 113% | 59.9% | 29.2% | 111% | 50.7% | 55.3% | – | – | – |
| COc1ccc(OC)c([C@H]2c3[nH]c4ccccc4c3C[C@H]3C(=O)N(CCCCCCC(=O)NO)CC(=O)N23)c1 | 99.5% | 87.6% | 86.9% | 81.1% | 86.8% | 53.1% | 15% | 75.2% | 86.6% | 93.1% | 84.9% | 101% | 94.2% | 78.4% | – | 46.1% | 63.2% | 77.9% | 78.5% | – |
| Cc1cc(F)cc(NS(=O)(=O)c2ccc(-c3cnc(C4CC4)o3)cc2)c1 | 22.4% | 8.59% (active) | 35.2% | 22.6% | 21.5% | 25.6% | – | 60.4% | – | 34.3% | 44.8% | 53.5% | 44.4% | 39.9% | – | 20.8% | 26.1% | 17.4% | 43.2% | – |
| Oc1ccc(CSc2nnc(-c3ccncc3)o2)c2cccnc12 | 23% | 20.7% | – | 15.8% | -51.3% (active) | 18.2% | 21.4% | 39.7% | 8.88% (active) | 47.6% | 7.4% (active) | 34.6% | 40.5% | 7.09% (active) | 9.33% (active) | 26% | 25.7% | – | 12.4% | – |
| O=[N+]([O-])c1ccc(-c2nnc(SCc3ccc(O)c4ncccc34)n2-c2ccccc2)cc1 | 19.2% | 65.8% | 14.4% | 14% | 1.12% (active) | 27.7% | -19.9% (active) | 43.4% | – | 40.5% | 9.69% (active) | 79.3% | 29.3% | 30.1% | 70.8% | 21% | 43.2% | 21% | 7.34% (active) | – |
| CN(c1ccc(Br)cc1)S(=O)(=O)c1ccc(-c2cnc(C3CC3)o2)cc1 | 17.7% | 11% | – | 22.7% | 30% | 28.5% | – | 58.1% | 69.5% | 43.1% | 30.2% | 87.6% | 38.9% | 36.9% | – | 18% | 23.5% | 22.4% | 44.4% | – |
| CCCCCCNC(=O)Oc1ccc(/C(=C(/C)c2ccc(Cl)cc2)c2ccc(OCCN3CCCC3)cc2)cc1 | 0.291% (active) | – | 45% | 29.6% | 14.9% | 20.8% | -98.6% (active) | -49.4% (active) | 78% | 53.4% | 50.4% | 86% | 37.5% | 55.3% | – | 4.42% (active) | – | 37.5% | 18.1% | 67.2% |
| Nc1nc(-c2cccc([N+](=O)[O-])c2)c(N=Nc2ccccc2Cl)s1 | 48.9% | – | 82% | 43.9% | 80.8% | 71.6% | 25.3% | 93.7% | – | 79.6% | 73.7% | 85.7% | 63.2% | 28.8% | – | 66.8% | 68.7% | 64.9% | 63.8% | 76.8% |
| CCc1ccc(NC(=O)N[C@@H](Cc2cccc(C)c2)C(=O)N[C@@H]2C(=O)N3CCC[C@H]3C(=O)N3CCCC[C@H]3C(=O)N[C@@H](CO)C(=O)N3C[C@H](C)C[C@H]3C(=O)O[C@H]2C)c(F)c1 | 15.5% | – | 28.3% | 31.7% | -29.3% (active) | 25.9% | 32.8% | 38.1% | – | 30% | 22.4% | 52.9% | 32.2% | 15.5% | – | 37.2% | 41.8% | – | 29.6% | 20.4% |
| CCN(CC)CCN1C(=O)c2c(c3c4cccnc4[nH]c3c3ccc4ccccc4c23)C1=O | 58.7% | – | 59.5% | 63.5% | 80% | 69.2% | – | 106% | 107% | 89% | 71.9% | 121% | 35.9% | 46.5% | 77.3% | 21.9% | 12.8% | 59.2% | 53.2% | 54.3% |
| CC(C)(C)n1nnnc1C(Nc1nccs1)c1cc2cccc3ccc4cccc1c4c32 (centres undefined) | 93.2% | – | 88.8% | 89.3% | 94% | 48.8% | 96.3% | 101% | – | 91% | 98.5% | 99% | 97.4% | 51.1% | – | 98.7% | 96.6% | 90.1% | 84.9% | 95.7% |
| C#CCOc1ccccc1C(Nc1ccccc1)c1nnnn1C1CCCCC1 (centres undefined) | 95.5% | – | 94.7% | 99.9% | 99.6% | 63.3% | 95.4% | 101% | – | 95.9% | 104% | 106% | 93.9% | 59.6% | 104% | 92.7% | 88.3% | 92.6% | 78.5% | 102% |
| Oc1ccc(CSc2nnc(-c3ccc(Oc4ccccc4)cc3)o2)c2cccnc12 | 9.07% (active) | – | 17.3% | -4.12% (active) | 16.6% | 22.6% | 19.8% | 52.2% | 39.9% | 23.6% | 23.8% | 34.8% | -2.93% (active) | 60.3% | 78.9% | 16% | 26.9% | 20.4% | 2.75% (active) | -25.3% (active) |

Reference: PubChem BioAssay (NCI)
